# Source: PubChem BioAssay (National Center for Advancing Translational Sciences (NCATS))
# Shown are actives, neighbours in structure and some others; about 1.7% of the full set was active somewhere.
# PTHR1 ag: activates the human parathyroid hormone receptor PTHR1 | 410,000 compounds, 0.075% hits | AID 743266 | HEK293 GP2 PTHR1 cells, GloSensor cAMP luminescence, 1 h | Q03431 | Potency, µM (series often up to 115 µM), inactives show top-dose activation, usual class: activators; note: nearly all actives have a fitted effect of over 55% in size
# Target sequence (Q03431 whole entry, looked up): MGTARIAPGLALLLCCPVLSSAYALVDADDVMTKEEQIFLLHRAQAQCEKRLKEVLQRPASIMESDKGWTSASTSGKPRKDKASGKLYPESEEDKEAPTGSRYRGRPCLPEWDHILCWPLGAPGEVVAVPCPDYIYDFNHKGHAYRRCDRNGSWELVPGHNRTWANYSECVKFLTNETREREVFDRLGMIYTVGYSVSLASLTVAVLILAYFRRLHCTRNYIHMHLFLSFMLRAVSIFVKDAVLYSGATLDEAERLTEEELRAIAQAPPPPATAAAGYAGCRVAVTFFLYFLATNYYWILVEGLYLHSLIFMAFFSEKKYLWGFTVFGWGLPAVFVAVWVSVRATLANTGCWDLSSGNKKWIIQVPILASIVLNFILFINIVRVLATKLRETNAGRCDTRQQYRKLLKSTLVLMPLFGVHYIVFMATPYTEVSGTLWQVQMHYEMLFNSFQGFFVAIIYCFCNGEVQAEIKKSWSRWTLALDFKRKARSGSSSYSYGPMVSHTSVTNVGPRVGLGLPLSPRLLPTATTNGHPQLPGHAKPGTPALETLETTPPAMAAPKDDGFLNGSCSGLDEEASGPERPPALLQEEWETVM
#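 HEK-293-derived GP2 cells expressing PTHR1 and a GloSensor cAMP reporter, 3,000/well, plated overnight, given luciferin plus IBMX (each 0.5 mM as added) for 1 h at 37 °C, then compound for 1 h at 37 °C. Luminescence was read after 15 min at room temperature.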
# HEK293 tox: cytotoxicity in counter-screen for GLP-1R inverse agonists; HEK293 cAMP-luciferase reporter cells, luminescence, 24 h; Potency, µM (doses to about 38.3 µM), without a hit: top-dose activity change, negative = inhibition, usual class: inhibitors; 410,000 compounds, 0.13% hits;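 note: loss of luciferase light is scored as toxicity; % is set by controls: 0 for no effect and ±100 for the full control effect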
#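 1536-well qHTS counterscreen of the MLSMR; 200 cells/uL, 12 h pre-incubation, 23 nL cpd, 24 h at 37 deg C 5% CO2, luciferase detection reagent, 12 min RT, luminescence. Inhibition = undesired.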
# GLP1R ag: GLP-1 receptor (human) agonism. HEK293 GLP-1R CRE-luciferase, luminescence, 4-6 h; cells express a hypersensitive GLP-1R form. Potency, µM (top dose mostly 45.6 µM), inactives show at the highest dose activation, usual class: activators. 380,000 compounds, 0.007% hits. AID 624172; note: % of control where 0% means no effect
# GLP1R inv ag: GLP-1 receptor (human) inverse agonism | P43220 | HEK293 GLP-1R CRE-luciferase, luminescence, 24 h; GLP-1R form is constitutively active | Potency, µM (highest dose often 38.3 µM), inactives show at the highest dose activity change, negative = inhibition, usual class: inhibitors | 410,000 compounds, 1.6% hits | AID 624417; note: % is set by controls: 0 for no effect and ±100 for the full control effect; nearly all actives have a fitted effect of over 55% in size
#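 GLP-1R inverse agonism mode: basal reporter luminescence in engineered HEK293 cells measured after one day of compound exposure at 37 deg C, with a 12 min room-temperature detection step.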
# An asterisk follows results filed as active; i = inactive; ? = inconclusive; / = not tested or not shown; [ ] = dose if it differs, or a comment. Calls come from the whole dose curve; as a rule, active = well fitted curve in the direction sought with a large enough effect; inconclusive = small, poorly fitted or top-dose-only effect, or another doubt; inactive = no such curve, though single readings can be large; an effect the other way counts as inactive or inconclusive. Potency is the fitted concentration of half-maximal effect.
SMILES,PTHR1 ag,HEK293 tox,GLP1R ag,GLP1R inv ag
COc1cccc(NC(=O)c2cccc(S(=O)(=O)N3CCN(Cc4ccccc4)CC3)c2)c1,-53%,3%,6%,6.3µM*
CN(C)CCCNc1ncnc2scc(-c3ccccc3)c12,i,0%,-4%,11µM*
Cc1cc(C)c2nc(C)cc(Nc3ccc(C(=O)N(C)C)cc3)c2c1,i,-25%,10%,?
COc1cccc(CN2CCN(CCc3ccccc3)C(CCO)C2)c1OC (configuration not stated),i,3%,2%,-8%
O=C(CN1C2CCCC1CC(NC(=O)c1ccccc1)C2)Nc1ccccc1C(F)(F)F (configuration not stated),-92%,-7%,13%,2µM*
COc1ccc(CNCCC(c2ccc(OC(C)C)cc2)c2ccccc2OC)cc1 (configuration not stated),-7%,?,0%,5.6µM*
COc1ccc(-c2cc3ccccc3n2CC(O)CN2CCN(CCO)CC2)cc1 (configuration not stated),0%,1%,-1%,10µM*
CC(C)(c1ccccc1)c1ccc(OCC(O)CNC2CCN(Cc3ccccc3)CC2)cc1 (configuration not stated),i,?,0%,1.8µM*
O=Cc1s/c(=N\S(=O)(=O)c2ccccc2)n(CCCCl)c1Cl,-23%,?,-5%,2.8µM*
COc1cc(C)c(S(=O)(=O)NC2CC(C)(C)NC(C)(C)C2)cc1C,3%,-7%,2%,?
CCN1CCC[C@@H]1CNC(=O)c1cc(S(=O)(=O)CC)ccc1OC,/,/,0%,/
CCOc1ccc(OC(=O)NC(c2ccccc2)C(Cl)(Cl)Cl)cc1 (configuration not stated),i,2%,-16%,5%
CCN1CCCC1CNC(=O)c1cc(N)ccc1OC (configuration not stated),i,-5%,5%,-20%
N/C(=N\S(=O)(=O)c1cc(C(F)(F)F)cc(C(F)(F)F)c1)c1ccncc1,i,-10%,22%,0%
O=C(CSc1nccn1Cc1ccc(Cl)cc1)Nc1ccc2c(c1)OCO2,-25%,-6%,/,-29%
Cc1ccc(N(Cc2ccccc2)C(=O)c2cc(S(=O)(=O)N3CCOCC3)ccc2C)cc1,i,?,2%,?
Cc1ccc(-n2nc3c(=O)n(CCCC(=O)NCc4ccc(Cl)cc4)nc(C)c3c2C)cc1,-40%,6%,2%,?
Cc1noc(C)c1S(=O)(=O)N(CC(=O)NCCc1ccc(Cl)cc1)c1ccc(C(C)C)cc1,-37%,4%,-1%,-23%
COc1ccc(N2CCN(C(CNS(=O)(=O)c3ccc(OC)c(C)c3)c3ccco3)CC2)cc1 (configuration not stated),i,2%,/,?
Cc1cc(C)cc(NC(=O)Cn2nnc(C(=O)Nc3cc(C)cc(C)c3)c2N)c1,-32%,-14%,-1%,?
CCOc1ccccc1C1C(C(=O)Nc2ccccc2)=C(C)Nc2nc(SCC(=O)c3ccc(C)cc3)nn21 (configuration not stated),i,1%,/,13%
CCOC(=O)c1cc(-c2ccc(C)cc2)n(CCC(=O)Nc2ccc(C(C)C)cc2)c1C,-14%,-4%,0%,2.5µM*
COc1cc(OC)cc(C(=O)NC2CCCN(Cc3ccc(Cl)cc3)C2)c1 (configuration not stated),-18%,-20%,9%,11µM*
CCN(C(=O)Cn1cnc2onc(-c3ccc(F)cc3)c2c1=O)c1ccc(OC)cc1,-19%,6%,-3%,-3%
COc1ccc(CCNc2nc(-c3ccccc3OC)cc(C(F)(F)F)n2)cc1OC,-25%,15%,3%,3.5µM*
SMILES,PTHR1 ag,HEK293 tox,GLP1R ag,GLP1R inv ag
O=C(O)c1ccc(Nc2nc3c(s2)CCCC3)cc1,-33%,-12%,-5%,1.8µM*
C=CCN1C(c2ccc(Br)cc2)=CS/C1=C(\C#N)c1nnc(N2CCOCC2)n1-c1ccccc1,-25%,-25%,2%,7.1µM*
Cc1nc(SCC(=O)NCC(F)(F)F)c2c(-c3cccs3)csc2n1,-76%,-9%,-5%,?
CCc1cc2c(cc3c(=O)n(CCCC(=O)NCc4cccc(Br)c4)ncn32)s1,i,10%,/,0%
O=S(=O)(NCC(c1ccco1)N1CCN(c2ccc(F)cc2)CC1)c1ccc2c(c1)OCCO2 (configuration not stated),-31%,5%,-2%,10µM*
Oc1ccccc1C1SC(c2ccccc2O)SC(c2ccccc2O)S1 (configuration not stated),i,?,0%,1.1µM*
O=c1cc(NCCCO)c2ccccc2o1,i,-8%,-7%,-3%
Cc1cc(CN2CCCC(CO)(Cc3cccc(Cl)c3)C2)n[nH]1 (configuration not stated),i,0%,6%,?
CCN(Cc1ccccc1)S(=O)(=O)c1cc(C(=O)NC2CCCCCC2)ccc1OC,-68%,-7%,-2%,2.2µM*
COc1cc(C(=O)c2ccccc2C(=O)O)c(OC)c2c1CCCC2,-28%,-20%,1%,1%
O=C1CN(C(=O)/C=C/c2ccc(Cl)cc2Cl)CCN1,i,7%,1%,40%
Cc1cc(OCC(=O)NC2CC(C)(C)NC(C)(C)C2)c(C)cc1Br,i,12%,0%,4.5µM*
CC(C)[C@@H](NC(=O)OC(C)(C)C)c1cc(C(=O)c2c(-c3ccccc3)[nH]c3ccccc23)c(N)s1,-41%,-19%,/,7.1µM*
CCOc1ccc(CNC(=O)c2cnc3sc(N4CCOCC4)nn3c2=O)cc1OC,?,-2%,/,27%
COc1ccc(NC(=O)CSc2nc(-c3ccco3)cc(C(F)(F)F)n2)cc1,i,-12%,1%,?
COC(c1ccccc1)c1nnc(CCC(=O)N(C)CCCC2CCCC2)o1 (configuration not stated),-32%,-19%,12%,10µM*
Fc1ccc(CN2CCc3nc(N4CCN(c5ccccc5F)CC4)ncc3C2)c(F)c1,-23%,0%,/,-1%
O=C(CCNC(=O)c1ccc(Cl)cc1)Nc1cccc(S(=O)(=O)N2CCCCCC2)c1,-9%,-12%,21%,13µM*
CCc1ccccc1NC(=O)c1cc(S(=O)(=O)N(CC)c2ccccc2)ccc1F,i,0%,/,11µM*
COc1ccc(CCNC(=O)CSc2nc3ccccc3nc2Cc2ccc(Cl)cc2)cc1OC,-39%,9%,/,1%
CCOc1cc(CNCc2ccncc2)cc(Br)c1OCc1ccccc1F,-18%[57.5 µM],-3%,7%,11µM*
COc1ccc(OC)c(NC(=O)CSc2nc(=O)n(CCN(C)C)c3c2CCC3)c1,i,0%,/,4%
CCOC(=O)/C(=N\Nc1ccccc1Cl)N(C)C1CCCCC1,-4%,7%,16%,8.9µM*
CC(NS(=O)(=O)OCC(Cl)(Cl)Cl)c1ccc(C(C)(C)C)cc1 (configuration not stated),-79%,?,-7%,5.6µM*
COc1cccc(CNCCc2c[nH]c3ccccc23)c1OCc1ccccc1,-26%,?,2%,?
CCC(C)NC(=O)c1cc2c(Cl)nc3ccc(C)cc3c2s1 (configuration not stated),-2%,7%,/,12%
CC(C)CC(c1nnnn1Cc1ccco1)N1CCN(c2cccc(Cl)c2)CC1 (configuration not stated),-11%,-1%,1%,10µM*
COc1ccc2[nH]c3c(c2c1)CCN1C(=O)C(CC(=O)NCCN2CCOCC2)C[C@H](C(=O)N2CCOCC2)[C@@]31C (some centres not stated),i,-7%,5%,12%
